# Test results taken from the supplement of paper PMC12282887.
# ± gives the standard deviation of the averaged measurements.
# Key:
# Assay in all cases: promoter activity interaction Z-score (Lux/OD deviation from empty-vector control); higher = stronger promoter induction by the compound
# [1] = system: E. coli BW25113 acrABp lux reporter
# Procedure, shortened: (§1)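 E. coli BW25113 luxCDABE reporter strains grew at 37°C in 40 µl LB Lennox in 384-well plates, with OD600 and luminescence read every 30 min for 12 h. After integration over 0–8 h for wild type or 1–9 h for deletion strains, wells under 10% of the median growth value were removed. Each score is the Z-transformed residual of growth-normalised luminescence fitted against a control.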
# [2] = system: E. coli BW25113 marRABp lux reporter
# Procedure, shortened: as §1
# [3] = system: E. coli BW25113 micFp lux reporter
# Procedure, shortened: as §1
# [4] = system: E. coli BW25113 ompFp lux reporter
# Procedure, shortened: as §1
# [5] = system: E. coli BW25113 robp lux reporter
# Procedure, shortened: as §1
# [6] = system: E. coli BW25113 soxSp lux reporter
# Procedure, shortened: as §1
# [7] = system: E. coli BW25113 tolCp lux reporter
# Procedure, shortened: as §1
# [8] = 0.13 µg/ml, genetic background: wild type
# [9] = 0.13 µg/ml, genetic background: ΔmarA
# [10] = 0.13 µg/ml, genetic background: Δrob
# [11] = 0.13 µg/ml, genetic background: ΔsoxS
# [12] = 0.26 µg/ml, genetic background: wild type
# [13] = 0.26 µg/ml, genetic background: ΔmarA
# [14] = 0.26 µg/ml, genetic background: Δrob
# [15] = 0.26 µg/ml, genetic background: ΔsoxS
# [16] = 0.52 µg/ml, genetic background: wild type
# [17] = 0.52 µg/ml, genetic background: ΔmarA
# [18] = 0.52 µg/ml, genetic background: Δrob
# [19] = 0.52 µg/ml, genetic background: ΔsoxS
smiles,measurement,setting,value
CNC(C)C1CCC(N)C(OC2C(N)CC(N)C(OC3OCC(C)(O)C(NC)C3O)C2O)O1 (centres undefined) [Gentamicin],promoter activity interaction Z-score,[1]; [8],-0.258 ± 0.098
same,promoter activity interaction Z-score,[1]; [9],0.731 ± 0.32
same,promoter activity interaction Z-score,[1]; [10],0.126 ± 0.055
same,promoter activity interaction Z-score,[1]; [11],0.158 ± 0.14
same,promoter activity interaction Z-score,[1]; [12],-0.117 ± 0.18
same,promoter activity interaction Z-score,[1]; [13],0.35 ± 0.15
same,promoter activity interaction Z-score,[1]; [14],0.483 ± 0.18
same,promoter activity interaction Z-score,[1]; [15],0.0843 ± 0.06
same,promoter activity interaction Z-score,[1]; [16],0.311 ± 0.023
same,promoter activity interaction Z-score,[1]; [17],0.396 ± 0.21
same,promoter activity interaction Z-score,[1]; [18],0.801 ± 0.45
same,promoter activity interaction Z-score,[1]; [19],0.744 ± 0.39
same,promoter activity interaction Z-score,[2]; [8],-0.229 ± 0.24
same,promoter activity interaction Z-score,[2]; [9],-0.193 ± 0.19
same,promoter activity interaction Z-score,[2]; [10],-0.0111 ± 0.062
same,promoter activity interaction Z-score,[2]; [11],0.027 ± 0.11
same,promoter activity interaction Z-score,[2]; [12],-0.22 ± 0.026
same,promoter activity interaction Z-score,[2]; [13],-0.108 ± 0.19
same,promoter activity interaction Z-score,[2]; [14],-0.0765 ± 0.087
same,promoter activity interaction Z-score,[2]; [15],0.17 ± 0.086
same,promoter activity interaction Z-score,[2]; [16],0.575 ± 0.65
same,promoter activity interaction Z-score,[2]; [17],0.543 ± 0.31
same,promoter activity interaction Z-score,[2]; [18],0.678 ± 1
same,promoter activity interaction Z-score,[2]; [19],0.166
same,promoter activity interaction Z-score,[3]; [8],-0.256 ± 0.0079
same,promoter activity interaction Z-score,[3]; [9],-0.00364 ± 0.024
same,promoter activity interaction Z-score,[3]; [10],-0.0412 ± 0.1
same,promoter activity interaction Z-score,[3]; [11],0.232 ± 0.23
same,promoter activity interaction Z-score,[3]; [12],-0.302 ± 0.26
same,promoter activity interaction Z-score,[3]; [13],0.035 ± 0.072
same,promoter activity interaction Z-score,[3]; [14],0.115 ± 0.15
same,promoter activity interaction Z-score,[3]; [15],0.509 ± 0.23
same,promoter activity interaction Z-score,[3]; [16],-0.614 ± 0.016
same,promoter activity interaction Z-score,[3]; [17],0.0535 ± 0.039
same,promoter activity interaction Z-score,[3]; [18],0.114 ± 0.013
same,promoter activity interaction Z-score,[3]; [19],0.235 ± 0.36
same,promoter activity interaction Z-score,[4]; [8],-0.504 ± 0.27
same,promoter activity interaction Z-score,[4]; [9],-0.192 ± 0.27
same,promoter activity interaction Z-score,[4]; [10],0.285 ± 0.14
same,promoter activity interaction Z-score,[4]; [11],0.28 ± 0.15
same,promoter activity interaction Z-score,[4]; [12],-1.09 ± 0.052
same,promoter activity interaction Z-score,[4]; [13],-0.0939 ± 0.49
same,promoter activity interaction Z-score,[4]; [14],-0.00259 ± 0.23
same,promoter activity interaction Z-score,[4]; [15],0.504 ± 0.56
same,promoter activity interaction Z-score,[4]; [16],-0.826
same,promoter activity interaction Z-score,[4]; [17],-0.127 ± 0.14
same,promoter activity interaction Z-score,[4]; [18],-0.414
same,promoter activity interaction Z-score,[4]; [19],0.191 ± 0.32
same,promoter activity interaction Z-score,[5]; [8],-0.805 ± 0.067
same,promoter activity interaction Z-score,[5]; [9],-0.513 ± 0.77
same,promoter activity interaction Z-score,[5]; [10],0.0663 ± 0.25
same,promoter activity interaction Z-score,[5]; [11],-0.014 ± 0.43
same,promoter activity interaction Z-score,[5]; [12],-0.862 ± 1.1
same,promoter activity interaction Z-score,[5]; [13],0.245 ± 0.6
same,promoter activity interaction Z-score,[5]; [14],-0.248 ± 0.75
same,promoter activity interaction Z-score,[5]; [15],0.869 ± 0.64
same,promoter activity interaction Z-score,[5]; [16],-1.31 ± 0.28
same,promoter activity interaction Z-score,[5]; [17],-0.148 ± 0.081
same,promoter activity interaction Z-score,[5]; [18],-1.14 ± 0.47
same,promoter activity interaction Z-score,[5]; [19],-0.192 ± 0.46
same,promoter activity interaction Z-score,[6]; [8],-0.176 ± 0.037
same,promoter activity interaction Z-score,[6]; [9],0.0574 ± 0.0087
same,promoter activity interaction Z-score,[6]; [10],0.128 ± 0.056
same,promoter activity interaction Z-score,[6]; [11],0.247 ± 0.13
same,promoter activity interaction Z-score,[6]; [12],-0.318 ± 0.11
same,promoter activity interaction Z-score,[6]; [13],-0.0384 ± 0.093
same,promoter activity interaction Z-score,[6]; [14],0.0805 ± 0.022
same,promoter activity interaction Z-score,[6]; [15],0.308 ± 0.14
same,promoter activity interaction Z-score,[6]; [16],-0.16 ± 0.27
same,promoter activity interaction Z-score,[6]; [17],-0.404 ± 0.039
same,promoter activity interaction Z-score,[6]; [18],-0.462 ± 0.067
same,promoter activity interaction Z-score,[6]; [19],0.162 ± 0.49
same,promoter activity interaction Z-score,[7]; [8],-0.827 ± 0.069
same,promoter activity interaction Z-score,[7]; [9],0.61 ± 0.68
same,promoter activity interaction Z-score,[7]; [10],-0.223 ± 0.083
same,promoter activity interaction Z-score,[7]; [11],0.974 ± 0.11
same,promoter activity interaction Z-score,[7]; [12],-0.519 ± 0.51
same,promoter activity interaction Z-score,[7]; [13],0.897 ± 0.19
same,promoter activity interaction Z-score,[7]; [14],0.252 ± 0.61
same,promoter activity interaction Z-score,[7]; [15],0.0714 ± 0.32
same,promoter activity interaction Z-score,[7]; [16],-0.626 ± 0.67
same,promoter activity interaction Z-score,[7]; [17],-0.251 ± 0.16
same,promoter activity interaction Z-score,[7]; [18],-0.791 ± 0.011
same,promoter activity interaction Z-score,[7]; [19],0.133 ± 0.12
